Test results: PubChem BioAssay (NCATS)
Several values for one entry are separate records, joined by “and”; a condition that tells them apart may be missing. Equal values may be shown once. Inconclusive results are not listed. A call without a number means that no potency is given here. Activity calls are given as the source filed them. Unless noted, calls follow the shape of the full dose curve.

Key:
[1] = Cytotoxicity counterscreen for inhibitors of SARS-CoV-2 cell entry (AID 1645845); settings: cell viability (SARS-CoV-2 entry assay cells); series mostly up to 57.1 µM; also: nearly all actives have a fitted effect of over 50% in size; also: potency is read from the fitted curve at half-maximal effect
Procedure, shortened: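 After a 15 min room-temperature ATPLite 1step step, luminescence reflected ATP remaining in HEK293-ACE2 cells exposed to compound for 1 h plus 48 h at 37 C, with percent activity set by cell and no-cell controls.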

[2] = molecular target: Calcium and integrin-binding protein 1 (Homo sapiens) (UniProt Q99828); test: Primary qHTS for Identification of Calcium Integrin Binding Protein 1 (CIB1) Competitor (AID 1508620; active = well fitted curve in the direction sought with a large enough effect; an effect the other way counts as inactive or inconclusive; also: potency is read from the fitted curve at half-maximal effect;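 as to activity change, negative = inhibition: GST tagged CIB1 binding a fluorescein labelled alphaIIb integrin peptide tracer; top concentration of the series differs between compounds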); settings: CIB1-GST / FITC-alphaIIb peptide fluorescence polarization; series mostly up to 114 µM
Calcium and integrin-binding protein 1 (Homo sapiens), sequence (Q99828 whole entry, looked up): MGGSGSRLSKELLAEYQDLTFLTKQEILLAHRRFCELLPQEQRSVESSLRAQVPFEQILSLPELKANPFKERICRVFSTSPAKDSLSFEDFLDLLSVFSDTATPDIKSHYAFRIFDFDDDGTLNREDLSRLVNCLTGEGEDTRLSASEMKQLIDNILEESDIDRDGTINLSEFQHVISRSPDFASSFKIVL
Procedure, shortened: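 Fluorescence polarization competition: CIB1-GST (1 uM final) preincubated with compound 15 min at room temperature, then FITC-labeled alphaIIb peptide (100 nM final) added for another 15 min. Polarization read at Ex 480/Em 540.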

[3] = molecular target: Cytochrome P450 2D6 (Homo sapiens) (UniProt P10635); test: Cytochrome P450 family 2 subfamily D member 6 (CYP2D6) small molecule antagonists: luciferase biochemical (cell-free) qHTS assay (AID 1645840; active = well fitted curve in the direction sought with a large enough effect in the repeat runs; an effect the other way counts as inactive or inconclusive; also: nearly all actives have a fitted effect of over 55% in size; also: potency is read from the fitted curve at half-maximal effect); settings: P450-Glo CYP2D6 enzyme, luciferin luminescence, 1 h; series mostly up to 57.4 µM
Cytochrome P450 2D6 (Homo sapiens), sequence (P10635 whole entry, looked up): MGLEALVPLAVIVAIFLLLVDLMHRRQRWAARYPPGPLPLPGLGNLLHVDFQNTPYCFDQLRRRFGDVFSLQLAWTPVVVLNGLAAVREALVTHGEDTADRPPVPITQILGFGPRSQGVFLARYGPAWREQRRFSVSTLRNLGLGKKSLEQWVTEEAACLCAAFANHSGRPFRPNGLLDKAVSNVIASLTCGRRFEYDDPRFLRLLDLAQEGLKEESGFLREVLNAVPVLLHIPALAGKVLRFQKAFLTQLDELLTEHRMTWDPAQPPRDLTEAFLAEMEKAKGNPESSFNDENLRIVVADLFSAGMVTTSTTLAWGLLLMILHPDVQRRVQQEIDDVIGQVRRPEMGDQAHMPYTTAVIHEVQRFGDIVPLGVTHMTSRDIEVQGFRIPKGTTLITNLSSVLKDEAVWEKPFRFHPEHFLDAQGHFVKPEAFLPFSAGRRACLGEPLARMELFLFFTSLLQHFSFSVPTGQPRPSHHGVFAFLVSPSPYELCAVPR
Procedure, shortened: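 P450-Glo CYP2D6 system: proluciferin substrate converted by enzyme to luciferin, read by luminescence proportional to activity. Enzyme-substrate mix with compound 10 min at room temperature, then NADPH regeneration 1 h before detection reagent.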

[4] = molecular target: Cytochrome P450 2C9 (Homo sapiens) (UniProt P11712); test: Cytochrome P450 family 2 subfamily C member 9 (CYP2C9) small molecule antagonists: luciferase biochemical (cell-free) qHTS assay (AID 1645842; active = well fitted curve in the direction sought with a large enough effect in the repeat runs; an effect the other way counts as inactive or inconclusive; also: nearly all actives have a fitted effect of over 55% in size; also: potency is read from the fitted curve at half-maximal effect); settings: P450-Glo CYP2C9 enzyme assay, luciferin luminescence; series mostly up to 57.4 µM
Cytochrome P450 2C9 (Homo sapiens), sequence (P11712 whole entry, looked up): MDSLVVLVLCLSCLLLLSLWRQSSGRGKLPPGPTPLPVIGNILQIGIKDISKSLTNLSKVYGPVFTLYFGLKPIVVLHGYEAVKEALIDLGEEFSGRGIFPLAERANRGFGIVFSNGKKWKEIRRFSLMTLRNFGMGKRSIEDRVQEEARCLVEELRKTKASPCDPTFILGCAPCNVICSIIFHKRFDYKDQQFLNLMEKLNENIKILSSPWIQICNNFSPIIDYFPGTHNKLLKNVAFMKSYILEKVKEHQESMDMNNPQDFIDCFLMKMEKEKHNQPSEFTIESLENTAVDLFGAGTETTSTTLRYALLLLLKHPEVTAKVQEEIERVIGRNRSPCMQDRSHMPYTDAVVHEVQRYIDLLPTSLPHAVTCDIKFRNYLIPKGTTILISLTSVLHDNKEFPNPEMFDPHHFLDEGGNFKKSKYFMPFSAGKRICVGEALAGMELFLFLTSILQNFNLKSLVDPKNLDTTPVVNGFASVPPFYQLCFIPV
Procedure, shortened: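 P450-Glo CYP2C9 system: proluciferin substrate with enzyme in mix containing 0.4% BSA, 10 min at room temperature, then NADPH regeneration solution added and incubated 1 h at 37C. Detection reagent stopped reaction; luminescence read after 20 min as RLU.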

[5] = Primary qHTS to identify inhibitors of SARS-CoV-2 cell entry (AID 1645846); settings: SARS-CoV-2 pseudovirus cell entry assay, luminescence; activity change, negative = inhibition: at 57.1 µM (top of the series) unless noted; series mostly up to 57.1 µM; also: nearly all actives have a fitted effect of over 45% in size
Procedure, shortened: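 HEK293-ACE2 (Expi293F, stable hACE2), 1500 cells/well, o/n 37C; cpd 23 nL pin, 1 h; MLV-PP w/ SARS-CoV-2-S (Wuhan-Hu-1, Δ19 C-term); 48 h 37C; Bright-Glo luminescence; normalized vs S-PP and bald PP.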

[6] = Primary qHTS for inhibitors of nuclear receptor binding SET domain protein 2 (NSD2) in an isogenic RCH-ACV NSD2 p.E1099K mutant (9B) (AID 1645876; active = well fitted curve in the direction sought with a large enough effect; an effect the other way counts as inactive or inconclusive; also: nearly all actives have a fitted effect of over 70% in size; also: potency is read from the fitted curve at half-maximal effect); settings: RCH-ACV NSD2 E1099K (9B) viability, CellTiter-Glo, 72 h; series mostly up to 44.9 µM
[7] = Primary qHTS for inhibitors of nuclear receptor binding SET domain protein 2 (NSD2) in an RCH-ACV wild type WT cells (2C) (AID 1645877; active = well fitted curve in the direction sought with a large enough effect; an effect the other way counts as inactive or inconclusive; also: nearly all actives have a fitted effect of over 70% in size; also: potency is read from the fitted curve at half-maximal effect); settings: RCH-ACV (leukaemia line) NSD2 WT (2C) viability, CellTiter-Glo, 72 h; series mostly up to 44.9 µM
[8] = Primary qHTS for small molecule stabilizers of the endoplasmic reticulum resident proteome: Secreted ER Calcium Modulated Protein (SERCaMP) assay (AID 1508630; active = well fitted curve in the direction sought with a large enough effect; an effect the other way counts as inactive or inconclusive); settings: SH-SY5Y GLuc-SERCaMP (Gaussia luciferase released on ER calcium loss) secretion, thapsigargin, luminescence; series mostly up to 38.4 µM
Procedure, shortened: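 The SH-SY5Y reporter protocol was run at 3 concentrations up to 38.3 uM (primary) or 11 concentrations (follow-up): 16 h compound, 100 nM thapsigargin for 4 h, then extracellular luciferase luminescence.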

[9] = A High-Content qHTS Against Drug Library for the Identification of Small Molecules that Inhibit DYT1 Early Onset Primary Dystonia-Associated Cell Pathology (AID 1645839); settings: HEK293 Flp-In EGFP-delE TorsinA, punctate imaging, 48 h; series mostly up to 46.1 µM
Procedure, shortened: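 Induced EGFP-delE TorsinA cells are imaged after 48 h of compound treatment. Punctate fusion-protein distribution gives the %pathology value, while nuclei counts flag toxicity. Wild-type EGFP-hTOR1A cells define the normal pattern.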

[10] = VSVG counterscreen qHTS to identify inhibitors of SARS-CoV-2 cell entry (AID 1645847); settings: VSV-G pseudotyped particle entry, luciferase; series mostly up to 57.2 µM; also: potency is read from the fitted curve at half-maximal effect; nearly all actives have a fitted effect of over 65% in size
Procedure, shortened: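 Expi293F/hACE2 cells, overnight plating; cpd 1 h, 37C/5% CO2; + VSV-G PP (MLV pseudotyping), 48 h; supernatant removed, Bright-Glo luciferase read. Norm: VSV-G PP and bald PP wells.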

## Clc1ccc(Cn2c(CN3CCCC3)nc3ccccc32)cc1
[1]
  Potency: inactive

## CN1CCCN(C(c2ccccc2)c2ccc(Cl)cc2)CC1 (configuration not stated)
[1]
  Potency: inactive

## CN1C[C@H](C(=O)N[C@]2(C)O[C@@]3(O)[C@@H]4CCCN4C(=O)[C@H](Cc4ccccc4)N3C2=O)C[C@@H]2c3cccc4[nH]cc(c34)C[C@H]21
[1]
  Potency: inactive

## CC(C)OC(=O)C(C(=O)OC(C)C)=C1SC=CS1
[1]
  Potency: inactive

## CC(C)(C)c1ccc(C(O)CCCN2CCC(C(O)(c3ccccc3)c3ccccc3)CC2)cc1 (configuration not stated)
[1]
  Potency: inactive

## N#C/C(=C1/SC[C@@H](c2ccc(Cl)cc2Cl)S1)n1ccnc1
[1]
  Potency: inactive

## CCC1(c2cccc(O)c2)CCCCN(C)C1 (configuration not stated)
[2]
  Potency: inactive
[3]
  Potency: 13.8 µM (active)
[4]
  Potency: inactive
[1]
  Potency: inactive
[5]
  Potency: inactive
[6]
  Potency: inactive
[7]
  Potency: inactive

## CCCCN1CCCC[C@H]1C(=O)Nc1c(C)cccc1C
[1]
  Potency: inactive

## CCOC(=O)[C@H](CCc1ccccc1)N[C@@H](C)C(=O)N(CC(=O)O)C1Cc2ccccc2C1
[1]
  Potency: inactive

## COc1ccc2c(c1OC)C(=O)O[C@@H]2[C@H]1c2c(cc3c(c2OC)OCO3)CCN1C
[1]
  Potency: inactive

## CCCCCCCCCCCCOS(=O)(=O)O
[3]
  Potency: inactive
[4]
  Potency: inactive
[1]
  Potency: inactive
[5]
  activity change, negative = inhibition: -9.15%

## C[C@]12CCC(=O)C=C1CC[C@@H]1[C@@H]2[C@@H](O)C[C@@]2(C)[C@H]1CC[C@]2(O)C(=O)CO
[1]
  Potency: inactive

## C[C@@H]1O[C@@H](O[C@@H]2C=C3CC[C@@H]4[C@H](CC[C@]5(C)[C@@H](c6ccc(=O)oc6)CC[C@]45O)[C@@]3(C)CC2)[C@H](O)[C@H](O)[C@H]1O
[2]
  Potency: inactive
[8]
  outcome: inactive
[9]
  outcome: inactive
[3]
  Potency: inactive
[5]
  activity change, negative = inhibition: -97.4%
[6]
  Potency: 10.5 nM (active) and 4.7 nM (active)
[7]
  Potency: 13.2 nM (active) and 7.5 nM (active)

## O=C(O)[C@H](O)[C@@H](O)[C@H](O[C@@H]1O[C@H](CO)[C@H](O)[C@H](O)[C@H]1O)[C@H](O)CO
[1]
  Potency: inactive

## N[C@@H](CSCCCO)C(=O)O
[1]
  Potency: inactive

## CCN(CC)CCOC(=O)C1(c2ccccc2)CCCC1
[1]
  Potency: inactive

## c1ccc2c(c1)Sc1ccccc1N2CC1CN2CCC1CC2 (configuration not stated)
[2]
  Potency: inactive
[8]
  outcome: inactive
[3]
  Potency: 0.123 µM (active)
[4]
  Potency: inactive
[10]
  Potency: 0.383 µM (active)

## CN1CCC(OC(c2ccccc2)c2ccccc2)CC1
[1]
  Potency: inactive

## N[C@H](Cc1c[nH]c2ccccc12)C(=O)O
[1]
  Potency: inactive

## COc1cc(O)c(C(=O)c2ccccc2)cc1S(=O)(=O)O
[1]
  Potency: inactive

## CC1(C)OC[C@@H](COC(=O)CCc2ccc(OC[C@@H](O)CNCCNC(=O)N3CCOCC3)cc2)O1
[1]
  Potency: inactive

## CN(C)C(=S)SSC(=S)N(C)C
[2]
  Potency: 39.8 µM (active)
[4]
  Potency: 3.47 µM (active)
[1]
  Potency: 1.58 µM (active)

## C=Cc1c(C)c2cc3[nH]c(cc4nc(cc5nc(cc1[nH]2)C(C)=C5CCC(=O)O)C(CCC(=O)O)=C4C)c(C)c3C=C
[1]
  Potency: inactive

## O=C1OC2(c3ccccc31)c1cc(I)c(O)c(I)c1Oc1c2cc(I)c(O)c1I
[1]
  Potency: inactive

## CCCC(=O)OC[C@@H](OC(=O)CCC)[C@@H](OC(=O)CCC)[C@H](Cn1c2nc(=O)[nH]c(=O)c-2nc2cc(C)c(C)cc21)OC(=O)CCC
[1]
  Potency: inactive

## CC[C@H](c1ccc(O)cc1)[C@@H](CC)c1ccc(O)cc1
[1]
  Potency: inactive

## COc1cccc(CCc2ccccc2OCC(CN(C)C)OC(=O)CCC(=O)O)c1 (configuration not stated)
[1]
  Potency: inactive

## C(=C\c1ccccc1)/CN1CCN(C(c2ccccc2)c2ccccc2)CC1
[1]
  Potency: inactive

## CN(Cc1cc(Br)cc(Br)c1N)C1CCCCC1
[1]
  Potency: inactive

## CC(COc1ccccc1)NC(C)C(O)c1ccc(O)cc1 (configuration not stated)
[1]
  Potency: inactive

## CN(C)CCN(Cc1ccccc1)c1ccccn1
[1]
  Potency: inactive

## CC(C)C(=O)OCc1cccc(OC(=O)[C@@H]2N3C(=O)[C@@H](NC(=O)Cc4ccccc4)[C@H]3SC2(C)C)c1
[1]
  Potency: inactive

## Cc1ccc(/C(=C\CN2CCCC2)c2ccccn2)cc1
[1]
  Potency: inactive

## CN1CCCN=C1/C=C/c1cccs1
[1]
  Potency: inactive
[5]
  activity change, negative = inhibition: -29.2%

## CN1CCC(=C2c3ccccc3CCc3cccnc32)CC1
[1]
  Potency: inactive

## C1CCN2C[C@@H]3C[C@@H](CN4CCCC[C@@H]34)[C@H]2C1
[1]
  Potency: inactive
[5]
  activity change, negative = inhibition: -16.5%

## c1ccc2[nH]c(-c3cscn3)nc2c1
[1]
  Potency: inactive
[5]
  Potency: inactive

## CCn1cc(C(=O)O)c(=O)c2cc(F)c(N3CCN(C)CC3)cc21
[1]
  Potency: inactive
[5]
  Potency: inactive

## COc1ccccc1OC(=O)Oc1ccccc1OC
[1]
  Potency: inactive
[5]
  Potency: inactive

## CN1[C@@H]2CC[C@H]1CC(OC(=O)c1c[nH]c3ccccc13)C2 (some centres not stated)
[1]
  Potency: inactive
[5]
  Potency: inactive
